The sample as a whole holds a higher share of hits than the screen did.
ST2 IL33 inh: inhibitors of human ST2 (IL1RL1) binding to IL-33. hit rate 2.3% among 78,000. inhibition, % for hits at 17 µM. AlphaLISA ST2-Fc/biotin-IL-33 interaction, 1 h. Q01638; in the data active = inhibition above about 30%
Target sequence (Q01638 whole entry, looked up): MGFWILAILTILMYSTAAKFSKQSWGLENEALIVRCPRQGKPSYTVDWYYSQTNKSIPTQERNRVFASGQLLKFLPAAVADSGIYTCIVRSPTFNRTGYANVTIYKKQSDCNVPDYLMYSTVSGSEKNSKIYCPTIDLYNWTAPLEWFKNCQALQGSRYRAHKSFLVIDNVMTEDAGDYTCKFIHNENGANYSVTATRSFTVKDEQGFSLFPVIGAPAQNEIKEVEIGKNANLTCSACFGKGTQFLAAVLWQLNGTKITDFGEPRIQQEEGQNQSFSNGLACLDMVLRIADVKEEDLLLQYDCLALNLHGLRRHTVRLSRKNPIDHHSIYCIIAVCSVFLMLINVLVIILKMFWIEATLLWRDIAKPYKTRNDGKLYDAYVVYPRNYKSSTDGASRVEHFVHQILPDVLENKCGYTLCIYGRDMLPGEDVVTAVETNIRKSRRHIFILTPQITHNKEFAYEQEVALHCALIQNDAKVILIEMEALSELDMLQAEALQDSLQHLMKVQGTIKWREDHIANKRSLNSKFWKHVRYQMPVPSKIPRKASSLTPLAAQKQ
Of the large screens only hits and unclear results are named; the others gave an inactive call.

Cc1cccc(OCC(=O)O/N=C(/N)c2ccc(Br)cc2)c1	none
Cc1ccc(NS(=O)(=O)c2cccc3c(S(=O)(=O)Nc4ccc(C)cc4)cccc23)cc1	none
O=C(Nc1ccccc1Cl)c1ccccc1[N+](=O)[O-]	none
O=[N+]([O-])c1ccc(CSc2nc3ccccc3o2)cc1	ST2 IL33 inh 35%
NC(=O)CC[C@H](N)C(=O)O	none
Cc1ccc(S(=O)(=O)N(CC(=O)N2CCCC2)Cc2ccccc2)cc1	none
Cc1nc2ccc3nc(NC(=O)c4ccccc4C)sc3c2s1	none
O=C(Nc1cccc(C(F)(F)F)c1)N[C@H]1CO[C@H]2[C@@H]1OC[C@H]2OC(=O)Nc1ccc(Oc2ccccc2)cc1	ST2 IL33 inh 31.0%
Oc1ccc(-c2[nH]ncc2Oc2ccccc2)c(O)c1O	ST2 IL33 inh 51.0%
Cc1ccc(-c2csc(NC(=O)c3ccc(S(=O)(=O)N4CCc5ccccc54)cc3)n2)o1	ST2 IL33 inh 39.0%
O=C(c1ccc(Cl)cc1)N1CCN(c2ccc([N+](=O)[O-])c3ncccc23)CC1	none
CN1CCN(CC(O)CN2CCN(C)CC2)CC1	none
Oc1c(C=NC2CCCCC2)[nH]c2ccc(Br)c(Cl)c12	ST2 IL33 inh 45%
COc1cc(-c2cnc(N)c(C)c2)cc(OC)c1OC	none
COc1ccc(C2=N/C(=C\c3ccc(F)cc3)C(=O)O2)cc1[N+](=O)[O-]	none
C=CCN(CC=C)C(=O)CN1CCN[C@H]2CS(=O)(=O)C[C@H]21	none
COc1cc(/C=C2\SC(c3ccccc3)=NC2=O)cc(Br)c1O	ST2 IL33 inh 40.0%
C/C(Cl)=C\CN1C(=O)C(=O)c2cccc(C)c21	ST2 IL33 inh 54.0%
N#Cc1nc(-c2ccc(F)cc2)oc1N1CCOCC1	none
COCCCNC(=O)c1cccn2c(=O)c3cc4ccccc4cc3nc12	ST2 IL33 inh 30.0%
Cc1ccc(C)c(NS(=O)(=O)c2ccc(NC(=O)c3ccccc3C)cc2)c1	none
COc1ccc(-n2ccnc2CN2CCC(CNC(C)=O)C2)cc1 (centres undefined)	none
Cc1ccc(C)c(-c2csc(Nc3ccc(F)cc3)n2)c1	none
CCCc1ccc(Oc2cn[nH]c2-c2ccc(O)c(C)c2O)cc1	none
CCOC(=O)C1(CC2CCCCO2)CCN(C(=O)C#Cc2ccccc2)CC1 (centres undefined)	none
CCc1ccc(S(=O)(=O)N=C2C=CC(=O)c3ccccc32)cc1	ST2 IL33 inh 49%
COc1cccc(CNc2ccc3c(c2)ncn3C)c1OC	none
COC(=O)C1=C(NC(=O)c2ccc(C(C)(C)C)cc2)CCS1	ST2 IL33 inh 53.0%
CCSCCOC(=O)C1=C(C)NC2=C(C(=O)C(C(=O)OC)C(C)C2)C1c1cccc(Cl)c1 (centres undefined)	none
COc1ccc(C)cc1NC(=O)c1ccc(N(C)S(=O)(=O)c2ccccc2)cc1	none
CSCc1ccc(C(=O)N2CCCC(C(=O)c3ccc(Oc4ccccc4)cc3)C2)o1 (centres undefined)	none
CCOc1cc(C=C2C(=O)OC(C)(C(C)(C)C)OC2=O)cc(I)c1O (centres undefined)	none
COc1ccc(N2C(=O)C3C4C=CC(C4)C3C2=O)cc1OC (centres undefined)	none
Fc1ccc(CN2CCCN(Cc3nc(-c4ccccn4)no3)CC2)cc1	none
COc1ccc(-c2csc(NC(=O)C3CC=CCC3C(=O)O)n2)cc1 (centres undefined)	none
O=C(O)CN1C(=O)S/C(=C\c2ccco2)C1=O	ST2 IL33 inh 74%
Cc1ccc(S(=O)(=O)CCc2nc3ccccc3n2CC(=O)O)cc1	none
COc1ccccc1C1C2=C(CC(C)(C)CC2=O)Nc2nc(SCCN(C)C)[nH]c(=O)c21 (centres undefined)	none
COc1cccc(-n2c(O)c(C=Nc3ccc(Cl)cc3)c3ccccc3c2=O)c1	none
CC(=O)Nc1cc(C)c2c(=O)oc3ccccc3c2n1	none
CCN(CC)c1ccc(NC(=O)Cc2ccccc2)cc1	ST2 IL33 inh 36.0%
COc1cccc2cc(-c3nc(-c4ccc(Br)cc4)cs3)c(=O)oc12	none
CC(=O)c1cccc(NC(=O)O[C@@H]2CO[C@H]3[C@@H]2OC[C@@H]3NC(=S)Nc2cc(C)cc(C)c2)c1	none
Oc1oc(-c2ccc(Cl)cc2)nc1C=Nc1ccccn1	ST2 IL33 inh 33%
CC1=CC(C)(C)N(C(=O)CN2C(=O)C3CCCCC3C2=O)c2ccc(C)cc21 (centres undefined)	none
CC(=O)N1CCN=C1SCc1ccccc1C	none
CNCC(=O)Nc1cccc(NC(=O)Cc2ccccc2)c1	none
O=C(NC[C@H]1O[C@@H](CO)[C@@H](O)[C@H]1N1CCc2ccccc2C1)Nc1ccc(F)cc1F	none
CCC1(CC)OC(c2cccn2-c2ccc([N+](=O)[O-])cc2)Nc2ccccc21 (centres undefined)	ST2 IL33 inh 54%
COc1ccc(-c2nc(C#N)c(N3CCOCC3)o2)cc1	none
COc1cccc(-c2nnnn2[C@H]2CO[C@H]3[C@@H]2OC[C@@H]3NC(=O)c2ccc(C(F)(F)F)cc2)c1	none
COc1cc(NC(=O)Nc2c(C)nc3nc[nH]n3c2=O)cc(OC)c1	none
COc1ccc(C2=N/C(=C\c3cccc(OC)c3OC)C(=O)O2)cc1[N+](=O)[O-]	none
CCN(CC)c1ccc(NC(=O)CCN2C(=O)c3ccccc3C2=O)cc1	none
O=C(Nc1nc(-c2ccccn2)cs1)c1ccc(S(=O)(=O)N2CCOCC2)cc1	none
Cc1ccc(-n2ncc3c2CC(C)(C)CC3NC(=O)CCn2cnc3ccccc32)cc1 (centres undefined)	none
Cc1ccc2nc([C@H]3CCN(C(=O)c4cnccn4)C3)[nH]c2c1	none
O=C(CN1C(=O)C2CCCN2C(=O)c2ccccc21)N1CCN(c2ccc(F)cc2)CC1 (centres undefined)	none
CC(=O)Nc1nc(C)c(-c2nc3ccc([N+](=O)[O-])cc3[nH]2)s1	none
COCC1(C(=O)NCc2cc3c(cc2OC)OCCO3)CCC1	none
O=C1C=CC(=O)C(C2=C3C(=O)N(CCc4ccccc4)CC(=O)N3CCC2)=C1	ST2 IL33 inh 38%
CCOc1ccc(S(=O)(=O)N2CCN(c3cc(-c4ccc(F)cc4)ncn3)CC2)cc1	none
NC(=O)C1CCN(c2nc(O)c(C3=c4ccccc4=NC3=O)s2)CC1	none
CN(C)c1ccc(C(=O)Nc2nc3ccc4ccccc4c3s2)cc1	none
CCS(=O)(=O)N1CCN(c2c(Cl)cccc2[N+](=O)[O-])CC1	none
CN(C)C(=O)c1ccc2c(c1)N(CC(=O)N1CCN(c3ccccc3)CC1)C(=O)C1CCCCN21 (centres undefined)	none
CCCCNC(=O)c1sc2ccccc2c1Cl	none
O=C(c1cccc(F)c1)N1CCOCC1	none
CCOc1ccc(N2C(=O)S/C(=C\c3ccc(O)cc3)C2=O)cc1	none
COc1ccc(-c2nc(-c3cccc([N+](=O)[O-])c3)no2)cc1OC	none
Cc1ccc(C)c(NS(=O)(=O)c2cccc3c2C(=O)c2ccccc2C3=O)c1	ST2 IL33 inh 54.0%
Cc1nc2c(ccc3nc(NC(=O)c4cccc(Br)c4)sc32)s1	none
O=C1NCCN(CC2CCCCC2)C1CC(=O)N(Cc1nccs1)C1CC1 (centres undefined)	none
Cc1ccc(-c2ccc(CCC(=O)O)[nH]2)cc1	ST2 IL33 inh 35%
CCc1ccc(N=Cc2cccc([N+](=O)[O-])c2O)cc1	none
O=C(O)c1cccc(NC(=O)c2cccc(Br)c2)c1	none
CCn1c(CC2CCNCC2)nn(CC2COc3ccccc3O2)c1=O (centres undefined)	none
O=[N+]([O-])c1ccc(N2CCN(Cc3ccccc3)CC2)c(S(=O)(=O)N2CCOCC2)c1	none
O=C(O)c1ccc(CN2CCN(c3ccc([N+](=O)[O-])cc3)CC2)cc1	none
O=C(C1CC1)N1CCc2cc(Br)cc(S(=O)(=O)NCc3cccnc3)c21	none
CC(=O)Nc1ccnn1C1CCN(Cc2cccc(OC3CCCC3)c2)CC1	none
CC1(C)Cc2c(cnn2-c2ccccc2)C(NC(=O)c2cccc(N3CCCC3=O)c2)C1 (centres undefined)	none
O=C(c1ccccc1)N1CCN=C1SCc1ccccc1Cl	none
CCN(CC)CCN1C(=O)C(=O)C(=C(O)c2ccc(Cl)cc2)C1c1ccc(F)cc1 (centres undefined)	none

High-throughput results from PubChem.
